TRPV1 potentiator: human TRPV1 potentiation | 320,000 tested, 0.02% active | potentiation, % at 8.33 µM | TRPV1-expressing cells, Fluo-8 calcium influx, capsaicin EC20 potentiation; in the data active means potentiation above about 80%; inconclusive means between about 30% and that limit; further: 0% is about no effect
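Cells expressing TRPV1 were dye-loaded with Fluo-8 and read kinetically: 10 s baseline, 3 min after compound (agonist portion), then 2 min after EC20 capsaicin (allosteric enhancer portion). Calcium-bound dye fluorescence at 480/520 nm.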
Gal4-VP16 FLuc: inhibits Gal4-VP16 luciferase reporter, ROR gamma counter-screen | Drosophila S2 Gal4-VP16 UAS-luciferase, luminescence, 20 h | Potency, µM (titrated, usually from 53.6 µM), for the others: at the highest dose activity, negative = inhibition, most hits filed as inhibitors | 310,000 tested, 3.5% active | AID 2546;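 further: Gal4-VP16 expression switched on by copper sulfate through the metallothionein promoter; potency means the concentration at half of the fitted maximal effect; on the % scale 0 is the no-effect control and ±100 the full control effect; nearly all actives have a fitted effect of over 50% in size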
uPA surface inh: blocks generation of uPA at the cell surface; cell surface uPA generation assay, qHTS; Potency, µM (doses to about 38.3 µM), for the others: at the highest dose activity change, negative = inhibition, usual class: inhibitors; 330,000 tested, 0.31% active; AID 540303; active means well fitted inhibition curve with a large enough effect; inconclusive means small, poorly fitted or top-dose-only effect; inactive means no such curve, though single readings can be large or run the other way; tested in mouse RAW 264.7 cells; further: potency means the concentration at half of the fitted maximal effect; on the % scale 0 is the no-effect control and ±100 the full control effect; nearly all actives have a fitted effect of over 55% in size
TRPV1 agonist: activates the human vanilloid receptor TRPV1. 320,000 tested, 0.19% active. TRPV1-expressing cells, Fluo-8 calcium influx, agonist mode. AID 540275. activation, % at 8.33 µM; in the data active means activation above about 80%; inconclusive means between about 30% and that limit; further: 0% is about no effect
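Cells expressing TRPV1 were dye-loaded with Fluo-8 and read kinetically: 10 s baseline, 3 min after compound (agonist portion), then 2 min after EC20 capsaicin (allosteric enhancer portion). Calcium-bound dye fluorescence at 480/520 nm.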
RORgamma inh: blocks mouse ROR gamma transcriptional activity. AID 2551. Drosophila S2 Gal4-RORgamma UAS-luciferase reporter, 20 h. P51450. 310,000 tested, 5.4% active. Potency, µM (highest dose often 53.6 µM), for the others: at the top dose activity change, negative = inhibition, hits mostly inhibitors; further: potency means the concentration at half of the fitted maximal effect; on the % scale 0 is the no-effect control and ±100 the full control effect; nearly all actives have a fitted effect of over 60% in size
Target sequence (P51450 whole entry, looked up, the tested form may be a part): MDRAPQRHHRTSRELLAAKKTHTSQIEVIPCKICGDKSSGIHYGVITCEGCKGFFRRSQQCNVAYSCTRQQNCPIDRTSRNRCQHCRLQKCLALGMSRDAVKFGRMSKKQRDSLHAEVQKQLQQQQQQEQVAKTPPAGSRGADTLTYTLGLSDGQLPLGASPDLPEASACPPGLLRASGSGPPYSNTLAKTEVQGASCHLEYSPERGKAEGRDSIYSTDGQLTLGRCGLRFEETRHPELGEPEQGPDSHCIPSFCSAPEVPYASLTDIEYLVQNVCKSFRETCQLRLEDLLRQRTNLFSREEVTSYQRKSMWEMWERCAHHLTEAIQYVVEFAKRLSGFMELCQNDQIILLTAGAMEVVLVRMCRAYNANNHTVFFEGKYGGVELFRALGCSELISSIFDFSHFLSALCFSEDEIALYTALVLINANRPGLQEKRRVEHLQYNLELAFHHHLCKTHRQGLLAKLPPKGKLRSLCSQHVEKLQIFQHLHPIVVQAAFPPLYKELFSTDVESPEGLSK
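Using a luciferase readout, inhibitors were identified by reduced reporter activity in Drosophila cells coexpressing a copper-inducible Gal4–ROR gamma fusion and UAS-driven Photinus luciferase, incubated 20 hr after 700 uM copper sulfate.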
Numbers without * were called inactive; ? = inconclusive; . = no result shown; [ ] = dose if it differs, or a comment. This is a sample that favours compounds with a hit; in the whole collection about 5.8% have one here. Unless noted, the call rests on the fitted dose curve; in most records, active means well fitted curve in the direction sought with a large enough effect; inconclusive means small, poorly fitted or top-dose-only effect, or another doubt; inactive means no such curve, though single readings can be large; an effect the other way counts as inactive or inconclusive.

SMILES	TRPV1 potentiator	Gal4-VP16 FLuc	uPA surface inh	TRPV1 agonist	RORgamma inh
CN(NS(C)(=O)=O)c1ncc(C(F)(F)F)cc1Cl	-22	?	-2%	?	11µM*
COc1ccc(C(=O)NC(=S)N2CCN(c3ccccc3OC)CC2)cc1	5	?	-7%	7	2µM*
CCOC(=O)c1c(NC(=O)c2ccccc2N(C)S(=O)(=O)c2ccccc2)sc2c1CCCC2	-4	-13%	-11%	-4	9%
CNc1cc2c(Nc3cccc(Br)c3)ncnc2cn1	.	13µM*	.	.	13µM*
Cc1c(NC(=S)NC(=O)C(C)(C)C)cccc1[N+](=O)[O-]	-38	20µM*	2%	?	14µM*
O=C(c1cnccn1)N1CCC2(CCCN(c3ccc(-c4ccccc4)cc3)C2)CC1	.	-5%	.	.	16%
CC(C)(C)C(=O)NC(=S)N1CCOCC1	3	-11%	9%	0	-24%
CC1=NN(C(N)=S)C(=O)C1N=Nc1ccc(Cl)cc1Cl (stereo not drawn)	-27	0.63µM*	6%	-1	0.45µM*
COc1ccc(CNC(=S)Nc2ccccc2)cc1	-1	10µM*	-1%	?	7.1µM*
CCn1c(=O)cc(OCC(=O)NCc2ccc(C)o2)c2ccccc21	-1	7%	.	10	14µM*
O=C(CSc1n[nH]c(-c2cccs2)n1)NCc1cccs1	3	2%	1%	-1	-5%
CCOc1ccc(N/C=C/C(=O)c2ccccc2)c([N+](=O)[O-])c1	-9	7.1µM*	-14%	4	7.1µM*
COc1cccc2cc(C(N)=O)/c(=N/NC(=O)COc3ccc(Cl)cc3)oc12	-1	2%	.	2	25%
NNC(=S)NC1CCCCCCCCCCC1	3	2.8µM*	1%	3	0.28µM*
S=C1NCCc2ccc(Cl)cc2C1c1ccccc1 (stereo not drawn)	18	2.5µM*	5%	18	1.3µM*
CCCCc1cc(=O)oc2cc(C)cc(O)c12	-8	?	0%	15	?
COc1ccccc1/C=C/CN1CCNC(=O)C1CC(=O)NCCc1cnccn1 (stereo not drawn)	18	5%	0%	-1	-24%
COC(=O)c1cc(NC(=O)c2c(-c3ccccc3)noc2C)ccc1N1CCOCC1	9	-1%	?	2	3%
C=C(C)/C=N/NC(=S)Nc1ccc(S(=O)(=O)N2CCOCC2)cc1	-16	?	3%	0	?
Cc1ccc(/C=N/NC(=S)N2CCOCC2)cc1	-11	0.89µM*	-1%	26	0.56µM*
COc1ccc(-c2nc(=S)c3c([nH]2)Oc2ccc(C)cc2C3)cc1O	0	3%	6%	-6	27%
Cc1cc(Cl)c(S(=O)(=O)Nc2cc(S(=O)(=O)N3CCOCC3)ccc2F)cc1OCC(N)=O	4	-3%	9%	-2	12%
Cc1cccc(-c2noc(-c3ccc(Cl)cc3[N+](=O)[O-])n2)c1	4	10µM*	2%	6	2.5µM*
CCOc1ccc(NC(=O)c2ccncc2)cc1	-14	-2%	-1%	23	22%
Nc1cc2nsnc2cc1Br	1	-10%	-5%	-2	13µM*
SMILES	TRPV1 potentiator	Gal4-VP16 FLuc	uPA surface inh	TRPV1 agonist	RORgamma inh
CCOc1ccc(-c2csc(NC(=O)CSC3=NC(=O)CN3C(C)=O)n2)c2ccccc12	2	7.9µM*	-11%	2	11µM*
O=C(c1csnn1)N1CCC2(CC1)CN(C(c1ccccc1)c1ccccc1)C2	.	2%	.	.	7%
CCc1nc2ccccc2n1Cc1ccc(F)cc1	-4	13%	-5%	13	?
CCSc1nnc(NC(=O)c2ccc3ccccc3n2)s1	9	0.71µM*	-8%	-2	1µM*
COc1ccc(-c2noc(CCC(=O)Nc3cccc(C)c3)n2)cc1	23	?	7%	22	0.28µM*
COc1cc(-c2nc(CN(C)Cc3nnc(C)o3)c(C)o2)ccc1F	-1	-7%	-5%	2	-9%
CN1C(=O)C2(Oc3ccccc3C3CC(c4ccccc4)=NN32)c2ccccc21 (stereo not drawn)	6	2%	-8%	0	-43%
O=C(CCNS(=O)(=O)c1cccc(C(F)(F)F)c1)NCc1ccco1	.	.	12%	.	.
c1cc(NC2CC2)nc(-c2ccoc2)n1	.	-15%	.	.	4%
O=c1c2ccccc2[nH]c(=S)n1-c1cccc(S(=O)(=O)N2CCCC2)c1	0	?	0%	3	3.2µM*
O=C(N/N=C\c1ccc(Cl)s1)c1ccc(Cn2cccn2)o1	-23	-98%	6%	?	10µM*
CC[C@H](C)[C@H](NC(=O)[C@H](Cc1ccc(O)cc1)NC(=O)[C@H](Cc1cnc[nH]1)NC(=O)[C@H](CCCNC(=N)N)NC(=O)[C@H](CC(C)C)NC(=O)[C@H](C)NC(=O)[C@@H](N)CO)C(=O)N[C@@H](CC(N)=O)C(=O)N[C@@H](CC(C)C)C(=O)N[C@H](C(=O)N[C@H](C(=O)N[C@@H](CCCNC(=N)N)C(=O)N[C@@H](CCC(N)=O)C(=O)N[C@@H](CCCNC(=N)N)C(=O)N[C@@H](Cc1ccc(O)cc1)C(N)=O)[C@@H](C)O)[C@@H](C)CC	.	-3%	.	.	1%
CCCn1c(C)nc2c(NC3CCCCC3)nc(C)nc21	.	9%	.	.	16µM*
CC(C)Cc1nnc(NC(=O)CCC(=O)N2CCN(Cc3ccccc3)CC2)s1	4	-4%	-3%	-4	19%
C[C@H]1COC(=O)O1	.	-1%	.	.	-6%
O=C(Nc1ccc(CN2CCCCC2)cc1)c1sc2ccccc2c1Cl	-5	0%	-8%	4	-8%
CC(C)c1ccc(-c2cc(C(=O)NN3CCN(C)CC3)c3ccccc3n2)cc1	3	14µM*	-4%	5	11µM*
OCc1ccccn1	.	0%	.	.	-4%
O=C(On1c(-c2ccccc2)nc2ccccc2c1=O)c1ccco1	4	?	-7%	-4	11µM*
C=CCNC(=S)NNC(=O)c1cc(C)nc2ccccc12	4	-6%	1%	1	-43%
COc1ccc(C(=O)C(CN2CCCC2)c2ccccc2)cc1 (stereo not drawn)	14	?	-10%	7	?
O=C(CC(CC(=O)c1ccccc1)C(=O)O)c1ccccc1	1	6%	.	3	0%
CCOC(=O)c1c(NC(=O)C(=O)N/N=C/c2ccccc2OC)sc2c1CCCCC2	2	-4%	0%	-2	-8%
CCC[C@@H](CN[C@@H](CNC)[C@H](C)CC)NCC1CCC(C(C)(C)C)CC1 (stereo partly drawn)	20	?	?	-4	11µM*
Cc1c(C(=O)N/N=C/c2cccs2)nnn1-c1nonc1N	-7	?	-8%	?	11µM*
COCCn1c(-c2ccc(OC)cc2)nc2ccccc21	-7	14%	-3%	0	-21%
CN(C)S(=O)(=O)c1cccc(NC(=S)Nc2ccc(Cl)cc2Cl)c1	1	?	6%	-3	20µM*
CN(Cc1ccccc1)C(=O)c1cccc(NC(=O)Cc2ccc(NC(=O)C3CCN(C(=O)C4CCC4)CC3)cc2)c1	.	.	5%	.	.
CCOC(=O)c1sc2nc(N3CCOCC3)c3c(c2c1N)CCN(Cc1ccccc1)C3	7	-3%	-3%	-4	25%
CCC(C)(C)n1nnnc1C(c1cccs1)N1CCc2ccccc21 (stereo not drawn)	15	11µM*	-22%	-5	?
